Drawing on the supplement of paper PMC9262897, “Low-cost anti-mycobacterial drug discovery using engineered E. coli” (Nature Communications, 2022), this text covers growth for 14 compounds.

SMILES strings stand for the structures. Structures can show the parent of a compound that is named as a salt. ± gives the standard deviation of the averaged measurements.

This assay deals with E. coli TESEC Mtb DapB. Kind of assay: growth (OD600 after 10 h); higher = more growth (less inhibition). Particulars: arabinose induction (level): High; compound 0.1 mM; raw OD600 reference: median of DMSO wells […], cell-free background 0.041. On the procedure:
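TESEC E. coli strains in which the native enzyme is deleted and replaced by arabinose-inducible Mtb Asd, DapB, CysH or TrpD, each grown in its selective medium. Strains were screened against the Prestwick library at 0.1 mM and 1% DMSO in 384-well format at low and high arabinose induction. Growth is read as OD600 after 10 h in triplicate.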
For the compound `CC(C)(C)NCC(O)c1ccccc1Cl` (centres undefined) [Tulobuterol], the growth came to 0.181 ± 0.017.
As to `Clc1ccc(C(OCCN2CCCCC2)c2ccccc2)cc1` (centres undefined) [Cloperastine hydrochloride], the growth worked out at 0.146 ± 0.012.
The result for `CN(C)C(=O)Oc1cc(OC(=O)N(C)C)cc(C(O)CNC(C)(C)C)c1` (centres undefined) [Bambuterol hydrochloride] reads 0.193 ± 0.02; that for `C[C@@H]1C[C@@H]([C@H](O)CC2CC(=O)NC(=O)C2)C(=O)[C@@H](C)C1` [Cycloheximide], 0.231 ± 0.031.
The result for `CC(Cc1ccc(O)cc1)NCC(O)c1cc(O)cc(O)c1` (centres undefined) [Fenoterol hydrobromide] reads 0.201 ± 0.017; that for `COc1ccc(CCN)cc1OC` [Homoveratrylamine], 0.188 ± 0.012.
For `C(#CCN1CCCC1)CN1CCCC1` [Tremorine dihydrochloride] the value was 0.2 ± 0.015; for `O=C1CC[C@@]2(O)[C@H]3Cc4ccc(O)c5c4[C@@]2(CCN3CC2CC2)[C@H]1O5` [Naltrexone hydrochloride dihydrate], 0.193 ± 0.0052; for `C[N+]1(C)CCCC(OC(=O)C(O)(c2ccccc2)c2ccccc2)C1` (centres undefined) [Mepenzolate bromide], 0.188 ± 0.0063.
In turn, `C1CCc2nnnn2CC1` [Pentylenetetrazole] came in with a growth of 0.227 ± 0.037.
`CC(=O)NC1CCSC1=O` (racemic) [N-Acetyl-DL-homocysteine Thiolactone] displayed a growth of 0.226 ± 0.0088.
The result for `CNC(C)(C)Cc1ccccc1` [Mephentermine hemisulfate] reads 0.208 ± 0.012; that for `N[C@@H]1C[C@H]1c1ccccc1` [Tranylcypromine hydrochloride], 0.183 ± 0.0098.
`CC(NC(C)(C)C)C(=O)c1cccc(Cl)c1` (centres undefined) [Bupropion hydrochloride] yielded a growth of 0.202 ± 0.0039.
